# High-throughput results from PubChem.
# Rows were chosen to be rich in hits. Some 2.3% of all compounds tested hit in one or more screens of this group.
# Chronic BCR inh = qHTS Assay to Find Inhibitors of Chronic Active B-Cell Receptor Signaling; ABC-DLBCL IkBa-CBG/CBR reporter, luminescence ratio, 4 h; Potency, µM (top dose mostly 46.1 µM), without a hit: at the top dose activity change, negative = inhibition, most hits filed as inhibitors; actives 0.05% (n = 340,000); active means well fitted inhibition curve with a large enough effect in the signal ratio, with a control signal flat, not every such curve was filed as active; inconclusive means small, poorly fitted or top-dose-only effect, or effect the other way, or a change in a side signal; the % refers to the signal ratio;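 further: plate controls were basal doxycycline-induced cells for no effect and cells given 10 µM MG132 for full effect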
#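 Doxycycline induced both beetle luciferases in TMD8 lymphoma cells; IKK-driven degradation limits the IkappaBalpha-fused green signal, while red luminescence normalises for cell number and nonspecific effects. Compounds tested up to 46 uM, 4 hrs.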
# TDP43 rescue = qHTS of TDP-43 Inhibitors; TDP-43 expressing yeast growth rescue, BacTiter-Glo, 24 h; Potency, µM (highest dose often 46.1 µM), inactives show top-dose growth rescue (activation), usual class: activators; actives 1.8% (n = 410,000); further: % of control where 0% means no effect; nearly all actives have a fitted effect of over 50% in size
#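 Luminescence from BacTiter-Glo reports growth of TDP-43-expressing yeast after 24 hr at 30 deg C with compound. Cells were raffinose-pregrown to mid-log, then seeded in galactose medium at OD600=0.02.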
# FUS yeast rescue = qHTS for Suppressors of FUS Proteinopathy: Primary screen using FUS-linked yeast assay | Potency, µM (highest dose often 76.6 µM), usual class: activators | S. cerevisiae FUS-expressing, growth rescue, OD600, 24 h | actives 0.24% (n = 390,000) | AID 1347120, 2019;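 further: plate controls were DMSO vehicle for no effect and reference control for full effect; nearly all actives have a fitted effect of over 55% in size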
#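 Compound concentration series was pinned onto galactose-induced FUS-expressing yeast seeded at OD 0.005. Plates sat 24hr at 30C; absorbance at 600 nm gave growth. DMSO served as background control.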
# Abeta rescue = qHTS for compounds that reverse cellular toxicity of Amyloid beta (A-beta) peptide in yeast: Primary Screen | AID 1347071, 2019 | yeast expressing A-beta42, growth rescue, OD600, 48 h; response scale: 0% DMSO, 100% iron-clioquinol control | actives 0.063% (n = 410,000) | Potency, µM (titrated, usually from 46.1 µM), usual class: activators; further: nearly all actives have a fitted effect of over 55% in size
#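 Yeast A-beta toxicity model in growth medium with pinned compounds, 48 h at 30 C; growth read as absorbance at 600 nm. Normalized to FeCl3/clioquinol equimolar mix (positive) and DMSO (negative).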
# uPA generation = qHTS for Inhibitors of Cell Surface uPA Generation; cell surface uPA generation assay, qHTS; Potency, µM (titrated, usually from 38.3 µM), for the others: top-dose activity change, negative = inhibition, hits mostly inhibitors; actives 0.31% (n = 330,000); AID 540303, 2011; active means well fitted inhibition curve with a large enough effect; inconclusive means small, poorly fitted or top-dose-only effect; inactive means no such curve, though single readings can be large or run the other way; tested in mouse RAW 264.7 cells; further: on the % scale 0 is the no-effect control and ±100 the full control effect; nearly all actives have a fitted effect of over 55% in size
# aSyn yeast inh = qHTS of alpha-syn Inhibitors; Yeast expressing alpha-synuclein, growth rescue, BacTiter-Glo, 24 h; Potency, µM (doses to about 46.1 µM), for inactives: at the highest dose growth rescue (activation), usual class: activators; actives 0.14% (n = 370,000); AID 652106, 2013; further: % of control where 0% means no effect; nearly all actives have a fitted effect of over 65% in size
#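 Screening used galactose-induced yeast with toxic alpha-synuclein levels, exposed to compound for 24 hr at 30 deg C. Cell growth, read with BacTiter-Glo luminescence, gave the measured signal.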
# Active calls of the source: *; i = inactive; ? = inconclusive; . = no result shown; [ ] = another dose, or the depositor's remark. Unless noted, the call rests on the fitted dose curve; in most records, active means well fitted curve in the direction sought with a large enough effect; inconclusive means small, poorly fitted or top-dose-only effect, or another doubt; inactive means no such curve, though single readings can be large; an effect the other way counts as inactive or inconclusive. Potency means the concentration at half of the fitted maximal effect.
SMILES,Chronic BCR inh,TDP43 rescue,FUS yeast rescue,Abeta rescue,uPA generation,aSyn yeast inh
O=C(Cc1c(F)cccc1Cl)OCC(=O)N1CCc2ccccc21,0.1%,11.2µM*,i,i,-0.8%,6.8%
O=C1C(Cl)=C(N2CCC(C(=O)O)CC2)C(=O)c2ccccc21,?,17.8µM*,i,i,?,-1.0%
Cc1ccc(CC(=O)N(Cc2nc(-c3ccc(C)cc3)no2)C(C)C)cc1,.,25.1µM*,i,i,.,.
CCN1CCN(CCCNC(=O)c2cc3c(=O)n(CC)c4ccccc4c3s2)CC1,.,-15.6%,i,i,.,.
CCOc1cc(/C=C/c2ccc3cccc([N+](=O)[O-])c3n2)ccc1O,?,15.8µM*,.,i,-9.2%,1.7%
CCN(C(=O)CSc1nc(C)nc2sc(C)c(C)c12)c1ccc(F)cc1,-0.7%,-4.1%,i,i,9.4%,0.2%
CC(=O)Nc1c(C(=O)c2ccccc2)oc2ccccc12,8.2%,7.94µM*,i,i,-3.9%,.
O=C(Nc1cccc(C(=O)O)c1)/C(=C\c1ccccc1)NC(=O)c1ccccc1Cl,-2.1%,-9.5%,i,i,-3.8%,0.0%
CC(=O)c1sc(Nc2ccccc2)nc1C,.,0.0%,i,i,.,11.8%
CC1CCCCC1NC(=O)COn1nnc2ccc(Cl)cc21 (stereo unspecified),-35.0%,?,i,i,-5.6%,5.0%
C=CCn1c(SCC(=O)c2c(N)n(C3CC3)c(=O)[nH]c2=O)nnc1-c1ccc(OC)cc1,2.3%,-24.6%,i,i,1.2%,0.0%
O=C(/C=C/c1cn(-c2ccccc2)nc1-c1cccnc1)c1ccco1,?,12.6µM*,i,i,-4.9%,5.2%
CCc1nnc(NC(=O)c2ccc(S(=O)(=O)N3CCCC(C)C3)cc2)o1 (stereo unspecified),-0.2%,?,i,?,?,22.4µM*
C=CCNc1ccc(C(=O)O)cc1,3.1%,14.1µM*,i,i,-2.1%,10.8%
CC(C)(C)Sc1ccc(/C=N/O)cc1[N+](=O)[O-],?,15.8µM*,i,i,.,8.6%
CC(C)CCOc1ccc(C(=O)Nc2sc3c(c2C#N)CCCCC3)cc1,.,17.8%,i,i,.,.
Cc1cc(C)c2ccc(NN)nc2c1O,14.1%,5.3%,i,i,-1.0%,-1.6%
CCOC(=O)CNC(c1ccccc1)c1cc(Br)ccc1NC(=O)CCN1CCOCC1 (stereo unspecified),?,22.4µM*,i,i,12.6µM*,-7.3%
O=C(OCc1cc(Cl)cc2c1OCOC2)c1cccnc1Cl,?,?,i,i,3.3%,15.8µM*
Cc1oc2c(c1C(=O)Nc1ccc(C(=O)O)cc1)CCCC2,?,12.6µM*,i,i,3.1%,16.7%
N/C(=N\OC(=O)c1ccccc1Cl)c1cccc([N+](=O)[O-])c1,?,11.2µM*,i,i,-4.1%,-32.3%
CC(=O)NC(CC(=O)NCc1ccncc1)c1ccccc1 (stereo unspecified),2.7%,1.2%,i,i,5.9%,-4.9%
Cc1nc(-c2cccnc2)sc1C(=O)Nc1cccc(C(F)(F)F)c1,?,12.6µM*,i,i,-4.3%,-9.2%
CCc1ccc(NC(=O)CCCn2nc(CC)n3c(cc4occc43)c2=O)cc1,-4.1%,23.4%,i,i,-1.9%,9.2%
N/C(=N\OC(=O)c1ccccc1Cl)c1ccncc1,?,25.1µM*,i,i,-5.3%,6.7%
SMILES,Chronic BCR inh,TDP43 rescue,FUS yeast rescue,Abeta rescue,uPA generation,aSyn yeast inh
Cc1ccc(-c2ccnc3nc(-n4cccc4)nn23)o1,14.5%,35.5µM*,i,i,-8.5%,-3.3%
COc1ccc(C2=Nc3ccccc3OC2)cc1,?,-2.6%,i,i,-11.7%,-12.6%
Cc1ccc(-c2csc3nc[nH]c(=S)c23)cc1C,-2.8%,25.1µM*,i,?,-2.4%,?
CCCn1nnc(NC(=S)NC(=O)c2ccccc2OC)n1,-21.3%,?,i,i,2.8%,1.3%
O=C(Nc1ccc(Nc2ccccc2)cc1)C(Cl)(Cl)Cl,?,35.5µM*,.,i,-1.4%,1.3%
Cc1ccc(C)c(CSC2=NC(C)(C)Nc3ccccc32)c1,.,15.2%,i,i,.,.
COc1ccccc1NC(=S)N(Cc1ccccc1)Cc1ccccn1,-0.1%,22.4µM*,i,?,-6.3%,4.3%
O=C(CCNc1cc(Cl)cc(Cl)c1)c1cccs1,9.7%,10µM*,i,i,5.2%,-42.1%
O=C(C#Cc1ccccc1)c1ccc([N+](=O)[O-])cc1,?,11.2µM*,i,i,-8.9%,-14.4%
c1ccc2c(Nc3nc(-c4ccncc4)nc4ccccc34)cccc2c1,-7.9%,2.2%,i,i,3.4%,5.3%
CN(C(=O)COc1ncnc2ccccc12)C1CCCCC1,-6.4%,-33.5%,i,i,3.6%,1.4%
NC(=O)c1cc(Cl)ccc1OCC(=O)Nc1ccc2c(c1)OCO2,?,12.1%,i,i,6.31µM*,-11.0%
Cc1ccc(C(=O)N/C(=C\c2ccccc2F)c2nc(=S)[nH][nH]2)cc1,-1.7%,-21.4%,i,i,-2.1%,-5.1%
CCOC(=O)C1CCN(C(=O)c2cccnc2)CC1,1.5%,-23.0%,i,i,1.1%,-8.1%
C=CCn1c(COc2ccccc2)nc2ccccc21,-1.0%,-10.8%[1.82 µM],i,20µM*,-6.6%,13.6%
COc1ccc(CNC(=O)/C=C/c2cc3c(cc2Br)OCO3)cc1,1.2%,4.6%,i,i,-0.1%,-9.2%
Cc1ccccc1CCNC(=O)C1CCN(S(=O)(=O)c2ccc3c(ccn3C)c2)CC1,.,22.7%,i,i,.,.
